# From PMC7862700, “An all-to-all approach to the identification of sequence-specific readers for epigenetic DNA modifications on cytosine”
# What was measured:
# Test in all cases: DAPPL (digital affinity profiling via proximity ligation, sequencing); 10 mM Tris-HCl pH 7.5, 50 mM NaCl, 1 mM DTT, 4% glycerol, room temperature, 30 min; GST-TFs on glutathione beads, 16-mer random dsDNA library, 0.1% formaldehyde crosslink after washing; high values mean tight binding
# [1] = target: T1, FEV (Homo sapiens, UniProt Q99581 1-238); conditions: protein: recombinant; tags: N-terminal GST; dsDNA, one strand shown
# T1 sequence: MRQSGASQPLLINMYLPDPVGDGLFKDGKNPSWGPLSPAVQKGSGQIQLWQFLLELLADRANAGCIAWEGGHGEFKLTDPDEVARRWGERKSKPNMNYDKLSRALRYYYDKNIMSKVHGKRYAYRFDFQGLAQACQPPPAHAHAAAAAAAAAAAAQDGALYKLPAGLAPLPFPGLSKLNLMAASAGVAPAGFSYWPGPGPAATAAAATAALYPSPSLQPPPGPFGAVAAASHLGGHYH
# Method in brief: (§1)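 Sequencing on an Illumina NextSeq500 followed washing, crosslinking with 0.1% formaldehyde, proximity ligation (BsaI/T4 ligase, 1 h, 37 °C) and PCR amplification of pools that had been incubated for 30 min at room temperature with 200 nmole of a random double-stranded 16-mer DNA library in Tris/NaCl/DTT/glycerol buffer. Each pool held DNA-barcoded human transcription factors, expressed in yeast as GST fusions and captured on glutathione beads, plus a tag-only sample. Binding signal is a hexamer's read frequency for a factor divided by its frequency in the tag-only sample.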
# [2] = target: ETV5 (Homo sapiens, UniProt P41161 1-510); conditions: protein: recombinant; tags: N-terminal GST; dsDNA, one strand shown
# Method in brief: as §1
# [3] = target: HSF1 (Homo sapiens, UniProt Q00613 1-529); conditions: protein: recombinant; tags: N-terminal GST; chain copies: 3; dsDNA, one strand shown
# Method in brief: as §1
# [4] = target: T2, SPIC (Homo sapiens, UniProt Q8N5J4 1-248); conditions: protein: recombinant; tags: N-terminal GST; dsDNA, one strand shown
# T2 sequence: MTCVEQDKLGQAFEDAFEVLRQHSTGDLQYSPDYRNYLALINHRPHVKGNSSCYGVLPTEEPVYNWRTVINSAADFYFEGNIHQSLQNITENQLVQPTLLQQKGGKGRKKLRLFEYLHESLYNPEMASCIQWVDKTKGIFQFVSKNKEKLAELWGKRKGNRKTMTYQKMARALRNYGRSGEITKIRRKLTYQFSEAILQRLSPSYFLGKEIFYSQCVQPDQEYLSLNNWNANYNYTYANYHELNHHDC
# Method in brief: as §1
# [5] = target: ELF4 (Homo sapiens, UniProt Q99607 1-663); conditions: protein: recombinant; tags: N-terminal GST; dsDNA, one strand shown
# Method in brief: as §1
# [6] = target: T3, ELK4 (Homo sapiens, UniProt P28324-2 1-405); conditions: protein: recombinant; tags: N-terminal GST; dsDNA, one strand shown
# T3 sequence: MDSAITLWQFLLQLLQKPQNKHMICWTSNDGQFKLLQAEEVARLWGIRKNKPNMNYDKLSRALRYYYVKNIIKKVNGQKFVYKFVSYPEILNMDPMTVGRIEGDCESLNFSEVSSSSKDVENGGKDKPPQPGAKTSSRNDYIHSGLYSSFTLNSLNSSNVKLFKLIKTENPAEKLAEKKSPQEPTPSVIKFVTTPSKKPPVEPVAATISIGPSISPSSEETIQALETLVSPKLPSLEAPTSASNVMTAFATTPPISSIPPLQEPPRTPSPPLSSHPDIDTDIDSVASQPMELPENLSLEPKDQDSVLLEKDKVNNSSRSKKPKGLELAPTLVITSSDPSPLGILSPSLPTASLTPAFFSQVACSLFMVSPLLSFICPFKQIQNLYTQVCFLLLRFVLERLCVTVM
# Method in brief: as §1
# [7] = target: T4, ETV2 (Homo sapiens, UniProt O00321 1-342); conditions: protein: recombinant; tags: N-terminal GST; dsDNA, one strand shown
# T4 sequence: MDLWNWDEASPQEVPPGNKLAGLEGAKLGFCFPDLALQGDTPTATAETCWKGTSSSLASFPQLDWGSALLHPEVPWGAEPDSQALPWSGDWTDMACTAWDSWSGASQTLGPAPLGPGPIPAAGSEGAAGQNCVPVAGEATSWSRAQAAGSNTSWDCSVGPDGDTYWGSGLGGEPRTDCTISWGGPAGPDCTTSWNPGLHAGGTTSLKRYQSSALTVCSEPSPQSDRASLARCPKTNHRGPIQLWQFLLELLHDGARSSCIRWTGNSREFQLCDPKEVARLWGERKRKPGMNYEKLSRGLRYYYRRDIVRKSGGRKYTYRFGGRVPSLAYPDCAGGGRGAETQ
# Method in brief: as §1
# [8] = target: T5, ELF3 (Homo sapiens, UniProt P78545 1-371); conditions: protein: recombinant; tags: N-terminal GST; dsDNA, one strand shown
# T5 sequence: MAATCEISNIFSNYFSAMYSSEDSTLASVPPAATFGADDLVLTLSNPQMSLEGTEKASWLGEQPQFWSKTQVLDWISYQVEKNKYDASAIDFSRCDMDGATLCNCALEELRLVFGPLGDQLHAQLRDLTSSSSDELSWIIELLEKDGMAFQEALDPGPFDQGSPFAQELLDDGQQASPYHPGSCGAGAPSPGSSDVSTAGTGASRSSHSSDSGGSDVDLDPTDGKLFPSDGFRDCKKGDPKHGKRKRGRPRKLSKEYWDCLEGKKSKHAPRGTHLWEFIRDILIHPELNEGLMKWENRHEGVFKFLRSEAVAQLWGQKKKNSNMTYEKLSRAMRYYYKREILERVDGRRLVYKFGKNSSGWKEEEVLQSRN
# Method in brief: as §1
# [9] = target: CRX (Homo sapiens, UniProt O43186 1-299); conditions: protein: recombinant; tags: N-terminal GST; dsDNA, one strand shown
# Method in brief: as §1
# [10] = target: ETV1 (Homo sapiens, UniProt P50549 1-477); conditions: protein: recombinant; tags: N-terminal GST; dsDNA, one strand shown
# Method in brief: as §1
# [11] = target: T6, ERF (Homo sapiens, UniProt P50548 1-548); conditions: protein: recombinant; tags: N-terminal GST; dsDNA, one strand shown
# T6 sequence: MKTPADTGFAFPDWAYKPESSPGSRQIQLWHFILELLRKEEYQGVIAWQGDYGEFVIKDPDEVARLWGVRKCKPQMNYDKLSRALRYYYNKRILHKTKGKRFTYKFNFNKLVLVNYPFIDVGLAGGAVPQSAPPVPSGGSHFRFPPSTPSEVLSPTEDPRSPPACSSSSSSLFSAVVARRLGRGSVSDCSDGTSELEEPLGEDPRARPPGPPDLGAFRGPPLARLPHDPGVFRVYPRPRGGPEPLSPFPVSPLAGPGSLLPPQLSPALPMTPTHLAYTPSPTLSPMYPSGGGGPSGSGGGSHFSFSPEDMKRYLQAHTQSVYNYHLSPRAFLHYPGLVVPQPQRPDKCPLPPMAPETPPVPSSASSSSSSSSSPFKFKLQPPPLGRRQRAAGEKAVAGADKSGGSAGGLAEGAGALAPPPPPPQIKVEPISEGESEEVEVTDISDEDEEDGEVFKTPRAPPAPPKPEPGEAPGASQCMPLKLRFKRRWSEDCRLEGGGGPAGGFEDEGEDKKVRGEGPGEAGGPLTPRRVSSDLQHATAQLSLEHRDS
# Method in brief: as §1
# [12] = target: T7, ETV3L (Homo sapiens, UniProt Q6ZN32 1-361); conditions: protein: recombinant; tags: N-terminal GST; dsDNA, one strand shown
# T7 sequence: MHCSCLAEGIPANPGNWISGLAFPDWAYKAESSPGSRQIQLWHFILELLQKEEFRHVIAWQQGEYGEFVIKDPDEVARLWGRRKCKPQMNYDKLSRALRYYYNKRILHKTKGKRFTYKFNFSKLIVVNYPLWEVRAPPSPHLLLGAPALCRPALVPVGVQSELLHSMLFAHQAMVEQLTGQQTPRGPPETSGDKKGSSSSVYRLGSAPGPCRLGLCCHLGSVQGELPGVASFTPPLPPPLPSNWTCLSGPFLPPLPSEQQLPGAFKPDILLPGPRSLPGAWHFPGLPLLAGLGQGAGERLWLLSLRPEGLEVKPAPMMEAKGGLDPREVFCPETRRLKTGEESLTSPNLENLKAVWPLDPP
# Method in brief: as §1
# [13] = target: T8, ETS2 (Homo sapiens, UniProt P15036 1-469); conditions: protein: recombinant; tags: N-terminal GST; dsDNA, one strand shown
# T8 sequence: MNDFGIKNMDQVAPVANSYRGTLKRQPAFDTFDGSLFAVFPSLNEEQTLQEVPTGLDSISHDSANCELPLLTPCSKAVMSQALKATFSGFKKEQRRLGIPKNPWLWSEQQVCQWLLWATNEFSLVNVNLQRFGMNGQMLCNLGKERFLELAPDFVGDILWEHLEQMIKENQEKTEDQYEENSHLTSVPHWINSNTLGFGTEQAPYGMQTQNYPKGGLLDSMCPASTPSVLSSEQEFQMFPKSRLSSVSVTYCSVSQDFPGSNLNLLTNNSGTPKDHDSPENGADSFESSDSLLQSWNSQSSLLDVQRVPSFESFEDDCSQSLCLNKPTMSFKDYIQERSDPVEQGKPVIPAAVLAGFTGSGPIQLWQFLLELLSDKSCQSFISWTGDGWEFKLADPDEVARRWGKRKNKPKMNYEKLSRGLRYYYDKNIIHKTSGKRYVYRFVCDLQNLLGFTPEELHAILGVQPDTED
# Method in brief: as §1
# [14] = target: T9, SPDEF (Homo sapiens, UniProt O95238 1-335); conditions: protein: recombinant; tags: N-terminal GST; dsDNA, one strand shown
# T9 sequence: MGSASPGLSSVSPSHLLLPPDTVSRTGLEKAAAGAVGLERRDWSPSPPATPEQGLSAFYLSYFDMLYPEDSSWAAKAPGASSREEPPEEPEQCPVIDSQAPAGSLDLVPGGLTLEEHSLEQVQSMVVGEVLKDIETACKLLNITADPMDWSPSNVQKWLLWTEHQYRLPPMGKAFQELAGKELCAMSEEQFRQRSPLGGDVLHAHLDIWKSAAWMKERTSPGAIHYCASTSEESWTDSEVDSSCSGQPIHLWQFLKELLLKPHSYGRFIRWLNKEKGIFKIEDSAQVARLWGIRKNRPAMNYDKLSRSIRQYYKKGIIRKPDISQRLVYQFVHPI
# Method in brief: as §1
# [15] = target: T10, ETV7 (Homo sapiens, UniProt Q9Y603 1-341); conditions: protein: recombinant; tags: N-terminal GST; dsDNA, one strand shown
# T10 sequence: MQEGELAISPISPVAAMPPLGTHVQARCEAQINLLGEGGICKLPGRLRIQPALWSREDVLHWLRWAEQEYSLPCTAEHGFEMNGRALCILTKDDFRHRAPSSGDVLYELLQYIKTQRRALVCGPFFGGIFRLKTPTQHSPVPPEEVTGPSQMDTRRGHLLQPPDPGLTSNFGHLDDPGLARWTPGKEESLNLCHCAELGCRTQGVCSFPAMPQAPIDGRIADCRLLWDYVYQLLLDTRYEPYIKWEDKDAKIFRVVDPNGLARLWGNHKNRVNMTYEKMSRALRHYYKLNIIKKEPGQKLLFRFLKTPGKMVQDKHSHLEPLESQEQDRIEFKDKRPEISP
# Method in brief: as §1
# [16] = target: T11, ELF5 (Homo sapiens, UniProt Q9UKW6-2 1-255); conditions: protein: recombinant; tags: N-terminal GST; dsDNA, one strand shown
# T11 sequence: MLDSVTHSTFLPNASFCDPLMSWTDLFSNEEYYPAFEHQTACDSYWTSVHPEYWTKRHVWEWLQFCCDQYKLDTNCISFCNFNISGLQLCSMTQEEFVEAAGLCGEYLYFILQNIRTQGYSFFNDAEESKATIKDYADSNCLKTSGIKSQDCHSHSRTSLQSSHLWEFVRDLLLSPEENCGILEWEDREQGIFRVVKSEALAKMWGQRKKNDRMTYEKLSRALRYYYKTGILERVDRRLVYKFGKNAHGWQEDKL
# Method in brief: as §1
# [17] = target: T12, ETV3 (Homo sapiens, UniProt P41162-2 1-143); conditions: protein: recombinant; tags: N-terminal GST; dsDNA, one strand shown
# T12 sequence: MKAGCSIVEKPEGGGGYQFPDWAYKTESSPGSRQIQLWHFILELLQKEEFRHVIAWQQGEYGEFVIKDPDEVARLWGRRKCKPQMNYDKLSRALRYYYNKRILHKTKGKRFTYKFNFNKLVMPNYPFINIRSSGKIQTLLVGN
# Method in brief: as §1
# [18] = target: ETV6 (Homo sapiens, UniProt P41212 1-452); conditions: protein: recombinant; tags: N-terminal GST; dsDNA, one strand shown
# Method in brief: as §1
# Sequence of ETV5 (P41161 whole entry): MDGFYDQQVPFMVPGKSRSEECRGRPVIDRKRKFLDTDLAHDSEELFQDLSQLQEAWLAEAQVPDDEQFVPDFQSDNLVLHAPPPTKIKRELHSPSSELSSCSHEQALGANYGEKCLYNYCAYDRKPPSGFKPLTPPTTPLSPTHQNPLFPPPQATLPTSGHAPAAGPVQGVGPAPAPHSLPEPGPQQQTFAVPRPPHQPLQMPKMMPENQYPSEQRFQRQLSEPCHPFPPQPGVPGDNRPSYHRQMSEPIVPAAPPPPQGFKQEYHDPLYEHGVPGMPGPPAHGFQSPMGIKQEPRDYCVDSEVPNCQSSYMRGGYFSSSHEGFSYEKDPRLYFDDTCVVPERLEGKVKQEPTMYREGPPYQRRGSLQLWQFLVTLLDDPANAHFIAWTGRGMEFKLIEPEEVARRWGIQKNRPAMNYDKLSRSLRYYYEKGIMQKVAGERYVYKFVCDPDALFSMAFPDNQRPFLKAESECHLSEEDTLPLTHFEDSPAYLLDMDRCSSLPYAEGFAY
# Sequence of CRX (O43186 whole entry): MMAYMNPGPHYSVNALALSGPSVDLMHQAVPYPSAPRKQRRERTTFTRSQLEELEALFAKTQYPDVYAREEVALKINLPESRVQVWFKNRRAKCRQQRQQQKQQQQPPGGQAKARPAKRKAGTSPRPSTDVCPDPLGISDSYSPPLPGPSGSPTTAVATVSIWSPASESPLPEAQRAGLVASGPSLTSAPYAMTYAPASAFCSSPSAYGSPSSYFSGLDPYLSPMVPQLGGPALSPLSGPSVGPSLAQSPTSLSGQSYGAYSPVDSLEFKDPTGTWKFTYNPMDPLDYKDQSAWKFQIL
# Sequence of ELF4 (Q99607 whole entry): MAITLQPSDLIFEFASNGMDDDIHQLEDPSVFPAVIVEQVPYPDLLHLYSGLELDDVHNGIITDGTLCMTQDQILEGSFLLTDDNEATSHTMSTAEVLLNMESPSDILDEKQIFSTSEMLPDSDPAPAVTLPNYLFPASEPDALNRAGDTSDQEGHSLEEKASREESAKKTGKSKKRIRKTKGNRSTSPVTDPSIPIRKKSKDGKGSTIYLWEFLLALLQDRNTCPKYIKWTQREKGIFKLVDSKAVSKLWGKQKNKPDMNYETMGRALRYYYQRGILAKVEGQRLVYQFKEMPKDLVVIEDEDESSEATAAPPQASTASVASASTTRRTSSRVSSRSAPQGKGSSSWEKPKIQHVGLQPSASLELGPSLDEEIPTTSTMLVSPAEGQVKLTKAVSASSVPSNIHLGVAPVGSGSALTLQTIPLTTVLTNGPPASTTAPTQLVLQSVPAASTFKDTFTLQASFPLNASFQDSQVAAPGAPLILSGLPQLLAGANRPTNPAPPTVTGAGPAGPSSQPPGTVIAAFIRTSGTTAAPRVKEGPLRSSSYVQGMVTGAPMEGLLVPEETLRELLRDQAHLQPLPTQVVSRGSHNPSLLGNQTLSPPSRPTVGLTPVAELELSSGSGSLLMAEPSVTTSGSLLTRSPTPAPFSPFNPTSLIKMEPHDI
# Sequence of ETV6 (P41212 whole entry): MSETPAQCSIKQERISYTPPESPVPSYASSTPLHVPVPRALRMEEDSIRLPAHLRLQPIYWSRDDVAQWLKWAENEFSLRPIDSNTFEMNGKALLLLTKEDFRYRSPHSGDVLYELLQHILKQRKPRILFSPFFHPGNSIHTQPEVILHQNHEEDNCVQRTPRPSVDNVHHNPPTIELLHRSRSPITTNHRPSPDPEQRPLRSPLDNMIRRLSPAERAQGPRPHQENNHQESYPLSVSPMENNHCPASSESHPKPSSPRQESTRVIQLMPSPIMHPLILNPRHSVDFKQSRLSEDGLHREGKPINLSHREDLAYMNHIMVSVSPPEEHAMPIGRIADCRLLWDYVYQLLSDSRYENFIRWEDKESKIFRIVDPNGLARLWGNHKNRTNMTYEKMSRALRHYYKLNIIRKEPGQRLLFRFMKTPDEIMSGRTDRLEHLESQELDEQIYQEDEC
# Sequence of HSF1 (Q00613 whole entry): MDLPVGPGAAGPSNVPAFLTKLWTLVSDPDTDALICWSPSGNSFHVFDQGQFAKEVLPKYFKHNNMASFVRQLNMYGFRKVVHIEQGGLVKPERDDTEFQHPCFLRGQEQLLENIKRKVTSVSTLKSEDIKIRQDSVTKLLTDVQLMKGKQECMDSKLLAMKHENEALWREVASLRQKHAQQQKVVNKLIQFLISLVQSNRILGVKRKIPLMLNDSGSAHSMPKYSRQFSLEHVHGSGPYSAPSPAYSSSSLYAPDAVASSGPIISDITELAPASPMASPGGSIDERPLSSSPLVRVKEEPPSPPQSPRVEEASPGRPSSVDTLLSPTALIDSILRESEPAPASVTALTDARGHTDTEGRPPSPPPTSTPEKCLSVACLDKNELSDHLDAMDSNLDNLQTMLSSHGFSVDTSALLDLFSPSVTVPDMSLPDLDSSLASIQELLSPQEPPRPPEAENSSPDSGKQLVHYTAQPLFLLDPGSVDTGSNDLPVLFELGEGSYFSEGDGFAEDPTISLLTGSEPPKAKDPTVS
# Sequence of ETV1 (P50549 whole entry): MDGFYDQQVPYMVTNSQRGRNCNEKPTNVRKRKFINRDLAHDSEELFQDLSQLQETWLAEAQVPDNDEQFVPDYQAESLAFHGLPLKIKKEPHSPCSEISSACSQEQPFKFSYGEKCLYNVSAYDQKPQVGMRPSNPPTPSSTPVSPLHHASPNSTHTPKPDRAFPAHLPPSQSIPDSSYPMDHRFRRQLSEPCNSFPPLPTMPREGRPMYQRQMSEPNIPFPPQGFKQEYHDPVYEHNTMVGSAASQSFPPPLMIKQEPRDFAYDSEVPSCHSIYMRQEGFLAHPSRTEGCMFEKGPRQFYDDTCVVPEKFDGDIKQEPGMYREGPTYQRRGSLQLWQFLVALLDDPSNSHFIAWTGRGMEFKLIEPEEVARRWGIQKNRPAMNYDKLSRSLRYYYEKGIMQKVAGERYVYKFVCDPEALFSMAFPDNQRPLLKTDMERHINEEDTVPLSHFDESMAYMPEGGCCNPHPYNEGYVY
sequence,measurement,setting,value
CCTTTT,binding signal,[1],"1.68 fold enrichment (6-mer frequency, TF over GST control)"
same,binding signal,[2],"1.56 fold enrichment (6-mer frequency, TF over GST control)"
same,binding signal,[3],"1.37 fold enrichment (6-mer frequency, TF over GST control)"
same,binding signal,[4],"1.83 fold enrichment (6-mer frequency, TF over GST control)"
same,binding signal,[5],"1.64 fold enrichment (6-mer frequency, TF over GST control)"
same,binding signal,[6],"1.58 fold enrichment (6-mer frequency, TF over GST control)"
same,binding signal,[7],"1.38 fold enrichment (6-mer frequency, TF over GST control)"
same,binding signal,[8],"1.68 fold enrichment (6-mer frequency, TF over GST control)"
same,binding signal,[9],"1.36 fold enrichment (6-mer frequency, TF over GST control)"
same,binding signal,[10],"1.6 fold enrichment (6-mer frequency, TF over GST control)"
same,binding signal,[11],"1.65 fold enrichment (6-mer frequency, TF over GST control)"
same,binding signal,[12],"1.69 fold enrichment (6-mer frequency, TF over GST control)"
same,binding signal,[13],"1.46 fold enrichment (6-mer frequency, TF over GST control)"
same,binding signal,[14],"1.55 fold enrichment (6-mer frequency, TF over GST control)"
same,binding signal,[15],"1.53 fold enrichment (6-mer frequency, TF over GST control)"
same,binding signal,[16],"1.61 fold enrichment (6-mer frequency, TF over GST control)"
same,binding signal,[17],"1.55 fold enrichment (6-mer frequency, TF over GST control)"
same,binding signal,[18],"1.67 fold enrichment (6-mer frequency, TF over GST control)"
